# HMGR II inh – E. faecalis class II HMG-CoA reductase inhibition; purified E. faecalis HMGR, NADPH absorbance 340 nm kinetic; inhibition, % at 10 µM; 0.41% of 190,000 active;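 active = inhibition above a set limit, the median over all tested compounds plus 3 SD, cut at about 9.5% in these data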;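 note: enzyme runs in reverse so mevalonate oxidation gives rising NADPH absorbance; 0% = complete reaction with DMSO and 100% = background rate lacking mevalonate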
# Arbovirus inh – antivirals against arbovirus infection. 0.37% of 200,000 active. arbovirus infection cell-based antiviral screen. inhibition, % at 10 µM; in the data active = inhibition above about 30%
# Hsp70 act – transcriptional activators of Hsp70; HeLa Hsp70 promoter luciferase reporter, luminescence; scaled: vehicle 0, proteasome-inhibitor control 100%; activation, % at 10 µM; 0.04% of 200,000 active; AID 1203;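 active = activation above the mean across all tested compounds plus 3 SD, cutoff set per campaign, cut at about 5.5% in these data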;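 note: 100% = MG132 at 30 µM as the positive control and 0% = DMSO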
# Wee1 stabilizer – human Wee1 degradation inhibition, primary screen; P30291; HeLa Luc-Wee1K328M stability, luciferase luminescence; 100% = proteasome inhibitor MG132 effect; reporter increase, % at 5 µM; 1.2% of 220,000 active;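 active = activation above the mean of all tested compounds plus 3 SD, set per screening run, cut at about 8.8% in these data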;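 note: cells exposed to compound for 20 h before luminescence read; 0% = DMSO alone and 100% = MG132 at 30 µM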
# PKD1 inh – inhibitors of human PKD1 kinase; Q15139; PKD1 kinase fluorescence polarization assay; inhibition, % (test concentration not listed); 0.056% of 200,000 active; AID 797; in the data active = inhibition above about 50%
# Target sequence (Q15139 whole entry, looked up): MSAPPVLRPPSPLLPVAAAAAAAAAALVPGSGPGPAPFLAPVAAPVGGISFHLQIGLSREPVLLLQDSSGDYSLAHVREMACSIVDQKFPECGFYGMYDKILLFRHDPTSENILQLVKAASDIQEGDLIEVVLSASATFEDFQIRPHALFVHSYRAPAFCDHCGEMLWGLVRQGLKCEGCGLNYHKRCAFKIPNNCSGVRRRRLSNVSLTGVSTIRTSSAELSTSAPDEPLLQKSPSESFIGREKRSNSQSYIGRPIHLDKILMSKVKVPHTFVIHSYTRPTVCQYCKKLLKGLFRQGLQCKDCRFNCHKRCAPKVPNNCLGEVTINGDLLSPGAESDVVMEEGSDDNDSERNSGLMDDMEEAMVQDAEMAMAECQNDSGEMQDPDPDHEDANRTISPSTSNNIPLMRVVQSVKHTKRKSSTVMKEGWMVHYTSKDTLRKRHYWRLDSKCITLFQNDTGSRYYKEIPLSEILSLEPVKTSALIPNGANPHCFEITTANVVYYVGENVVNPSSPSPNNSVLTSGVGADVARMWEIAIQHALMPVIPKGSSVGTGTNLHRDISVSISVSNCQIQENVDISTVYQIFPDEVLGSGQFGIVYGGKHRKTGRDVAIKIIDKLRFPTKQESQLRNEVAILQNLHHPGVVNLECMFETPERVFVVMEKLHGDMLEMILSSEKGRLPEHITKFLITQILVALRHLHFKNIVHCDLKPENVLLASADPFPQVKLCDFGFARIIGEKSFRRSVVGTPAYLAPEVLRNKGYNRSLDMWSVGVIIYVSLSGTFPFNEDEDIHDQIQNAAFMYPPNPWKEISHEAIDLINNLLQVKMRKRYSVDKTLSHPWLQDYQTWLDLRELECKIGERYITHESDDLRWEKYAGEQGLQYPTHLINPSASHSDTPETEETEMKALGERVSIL
# PKD FP artifact – FP interference, PKD inhibitor counter-screen; inhibition, % at 10 µM; AID 1315; shares compounds with PKD1 inh; PKD1 FP assay interference counter-screen, fluorescence polarization; 85 tested, under 10 active; call rule not given here
# Hsp70 act dose – activates Hsp70 transcription in dose response | shares compounds with Hsp70 act | HeLa hsp70.1pr-luc reporter, luciferase luminescence | calls only at 99 µM | 10% of 70 active;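 active = over 50% activation at some tested dose; inactive = under 50% activation at every tested dose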
# Starred values were filed as active, the others as inactive; i = inactive; / = no result given; + = active, no number. In the library only some 2% were active in any assay of this set; here they are far more common.
SMILES,HMGR II inh,Arbovirus inh,Hsp70 act,Wee1 stabilizer,PKD1 inh,PKD FP artifact,others
O=C(Nc1cccc([N+](=O)[O-])c1)C12CC3CC(C1)CC(n1cnc([N+](=O)[O-])n1)(C3)C2,-10,-4,0,-1,62*,0,
CCCC(=O)N1CCN(c2ccc(NC(=O)c3ccc([N+](=O)[O-])o3)cc2Cl)CC1,-8,-32,35*,1,9,/,Hsp70 act dose=i
Cn1c(CCN2CCOCC2)nc2cc(NC(=O)COc3ccc(Cl)cc3)ccc21,-3,-11,8.7*,-3,-7,/,Hsp70 act dose=i
O=C(NC1CCCCC1)C(c1ccc(O)c(O)c1)N(C(=O)Cn1nnc2ccccc21)c1cccc(O)c1 (configuration not stated),-2,-5,0,2,3,/,
CCOc1ccc2noc3c2c1C(=O)c1ccccc1-3,-3,-16,0,8,97*,62*,
O=C(COC(=O)c1ccc([N+](=O)[O-])o1)Nc1cccc2ccccc12,1,-3,0,3,-4,/,
CCOC(=O)N1CCN(c2cc(NCCC(=O)O)c3c4c(onc24)-c2ccccc2C3=O)CC1,0,6,0,0,56*,14,
O=C1c2ccccc2-c2onc3ccc(NCc4ccco4)c1c23,2,-23,0,5,60*,6,
CC1CCCC(C)N1C(=O)Cn1cc(/C=C2/C(=O)Nc3ccccc32)c2ccccc21 (configuration not stated),1,-3,0,-1,51*,-8,
CC(CC1CC(C)(C)OC1=O)C(=O)Nc1ccc([N+](=O)[O-])cc1 (configuration not stated),4,-9,5.6*,1,-2,/,Hsp70 act dose=i
COc1ccc(C2C(C(=O)c3cccs3)=C(O)C(=O)N2c2nncs2)cc1 (configuration not stated),2,3,0,-2,67*,34,
N#Cc1ccc(NC(=O)c2nc(-c3ccccc3)n(-c3ccccc3)n2)cc1,-3,-5,6.7*,-3,1,/,Hsp70 act dose=i
O=C(Nc1ccccc1Cl)ON=C1c2ccccc2-c2ccccc21,-4,4,-1,-1,61*,-11,
COc1cc(OC)cc(-c2nc3ccccc3c(=O)o2)c1,2,14,0,3,-7,/,
Cc1c(C(=O)N/N=C/c2ccc(O)c(Br)c2)sc(N)c1C#N,-7,-14,0,2,76*,-17,
COc1ccc(NC(=O)CSc2nncs2)cc1S(N)(=O)=O,/,/,/,2,/,/,
C=C(Cl)COc1ccc2c(CC)cc(=O)oc2c1,-8,-3,0,-1,2,/,
O=C(CN1CCc2ccccc2C1)Nc1cccc(S(=O)(=O)N2CCCC2)c1,5,12,0,0,-3,/,
O=C1C(=O)N(Cc2ccccc2)C(=O)N1CCN1C(=O)c2ccccc2C1=O,-5,17,0,-3,1,/,
Cc1ccc(C(=O)CNc2cccc([N+](=O)[O-])c2)cc1,2,8,1,4,4,/,
CCCCn1c(=O)[nH]c2nc3cc(N)ccc3nc2c1=O,2,-19,0,-3,60*,7,
O=C(Nc1ccsc1C(=O)NC1CC1)c1ccccc1,-7,8,0,-1,50*,-10,
Cc1cccc(OCc2nnc(SCC(=O)N3CC(=O)Nc4ccccc43)o2)c1,1,-1,0,2,0,/,
O=c1cc(-c2ccc([N+](=O)[O-])cc2)nc2cc(-c3ccc(F)cc3)[nH]n12,-3,5,0,-1,-5,/,
COc1cc(OC)nc(-n2ncc(Br)c(Br)c2=O)n1,-2,-35,30*,-1,8,/,Hsp70 act dose=+
SMILES,HMGR II inh,Arbovirus inh,Hsp70 act,Wee1 stabilizer,PKD1 inh,PKD FP artifact,others
COC(=O)Nc1ccc(S(=O)(=O)NCc2ccccn2)cc1,-3,18,5.8*,-2,2,/,Hsp70 act dose=i
CC(C)CC(=O)Nc1nnc(SCC(=O)NCc2ccc3c(c2)OCO3)s1,-5,0,0,-2,-3,/,
CC1(CC(=O)N/N=C/c2cc3c(cc2Br)OCO3)OCCO1,5,4,0,0,-2,/,
Nc1ccc2nc(-c3cccs3)[nH]c2c1,7,-4,0,3,3,/,
O=C(Nc1ccc(CN2CCOCC2)cc1)c1ccc(-c2cccc(Cl)c2)o1,-5,-35,0,3,86*,-16,
Cc1cc(N=CC2=C(O)CC(C)(C)CC2=O)no1,-5,5,0,0,60*,-4,
COC(=O)c1c(SCc2cccc3ccccc23)nc(=O)[nH]c1C,/,/,/,-2,/,/,
COCCN1C(=S)NC(c2cccc(C(F)(F)F)c2)C(C(=O)N2CCOCC2)=C1C (configuration not stated),-5,1,0,5,-7,/,
O=C1NC(=O)C2(COC3(CCCC3)OC2)S1,3,1,28*,-3,-1,/,Hsp70 act dose=i
CN(Cc1ccco1)C(=O)Cn1nc(-c2ccc(Cl)cc2)ccc1=O,-3,5,9.3*,1,-6,/,Hsp70 act dose=i
CC(C)C(=O)N1CCN(c2ccc(NC(=O)c3ccc([N+](=O)[O-])o3)cc2Cl)CC1,0,-32,74*,6,0,/,Hsp70 act dose=i
CCc1cc(OCCOCCN(C)C)ccc1Cl,-2,-20,0,2,-9,/,
O=C(Nc1ccccc1)ON=C1c2ccccc2-c2ccccc21,-2,4,0,0,51*,4,
CCOC(=O)CC(NC(=O)Cn1nnc(-c2ccccc2F)n1)c1ccccc1Cl (configuration not stated),-1,-2,0,-4,-8,/,
CCC(C)NCCOCCOc1ccc(Cl)cc1Br (configuration not stated),-3,-16,1,1,0,/,
CCOc1cc(-c2nc(-c3ccc(OC)cc3)no2)cc(OCC)c1OCC,-1,-3,0,2,-18,/,
Cc1ccc2c(CSc3nnc(C4CC4)n3N)cc(=O)oc2c1,1,4,0,-4,4,/,
Cn1c(=O)c(NCCO)c2c3c(cccc31)C(=O)c1ccccc1-2,1,8,0,-3,144*,100*,
O=C(Nc1ccc(N2CCN(C(=O)c3ccccc3)CC2)cc1)c1ccc([N+](=O)[O-])o1,-2,-31,32*,9,-5,/,Hsp70 act dose=i
O=C(O)CSc1nc2ccccc2o1,0,1,0,-3,-3,/,
COc1ccc(CCn2c(-c3ccccc3)nc3c(c(=O)c4ccccc4n3C)c2=O)cc1,-1,-10,0,-4,-14,/,
CCc1sc(NC(=O)C(C)C)nc1-c1ccccc1,3,-1,0,0,-7,/,
CC(=O)Nc1ccc2c(c1)c1ccccc1n2C(C)=O,-2,-4,0,-5,59*,-13,
NC(=NCCc1c[nH]c2ccccc12)NS(=O)(=O)c1cc(F)ccc1F,3,11,0,0,52*,-15,
